From the supplement of paper PMC6555819 come the findings set out here.

The assay relates to VDR:RXRa (NR concentration 270 nM, RXRa partner concentration 90 nM). As to the kind of experiment: PBM binding z-score (relative to random genomic background probes); higher = stronger binding; sequences stand for … in GC…GCGATTGACAGCGTAGAATGAAGG
How it is done: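 Protein-binding microarray (Agilent 4x180K custom design, double-stranded 60-nt probes: 5' GC cap, 34-nt variable region, 24-nt constant primer region; full probe sequence given). Purified or IVT nuclear receptor:RXRα heterodimers (3:1 NR:RXRα, mostly 270:90 nM) or homodimers were incubated for 1 h in PBS with 2% milk and no ligand, then detected with Alexa488 antibodies. Fluorescence from o1-orientation probes (~5 replicates averaged) was converted to z-scores against 500 random hg19 background probes. Variable regions are seed direct-repeat (DR0–DR5) sites, all their single-nucleotide variants and half-site ablations.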
GCTAGCAGGCTATTTGGGTCACTCAATGACGGGC displayed a PBM binding z-score of 0.0221.

Take CCTAGTTGGTCAGGAGGTAACACACCGGATATGA: the PBM binding z-score amounted to 0.461.

The sequence CGTCCAAAGTCATAGGAGGTCAGTGAAGACAGAT had a PBM binding z-score of 3.12.

Turning to TAGCCTAGGTCATGCGGGCTAGTATAGTGTCGGC, the PBM binding z-score was 2.11.

As to ATCGAAAGGTCGAAGGTGAGTAGACCCACCCGAA, the PBM binding z-score is 2.43.

The sequence ACTAGTTGGTCAGCTGAGGGCACACACAATTCGG had a PBM binding z-score of 1.2.

ACTAGCAGGCCACGGGTCACTCAAGATTAGTCCG: the PBM binding z-score is 1.2.

CCGACTGGGGCAGAAAGGTCACCATACCATCCGG had a PBM binding z-score of 4.43.

In turn, TCTGCGAGGTCAGTTGGTCAGCTAACGAGCTGCC yielded a PBM binding z-score of 3.43.

GATGCAGGGTCAGCTAGAGGCCAGAGTATGGAAA yielded a PBM binding z-score of 3.11.

Turning to CAGCCTTGGTCAGGGCCAGTATAGGAGGAACGTT, the PBM binding z-score was -0.707.

GTACCAAGGTGAATAGATCGTTGATGAGTAGGCG came in with a PBM binding z-score of -0.155.

AGAACGAGGGCACGCTGAGTTGATAGCGGAGTAG yielded a PBM binding z-score of 2.13.

For the sequence GAAACAGGGTCAAGGCCAGAGTACGCGTATTGAT, the PBM binding z-score stood at 4.6.

The sequence ACTAGCAGGCCAGGGGTCACTCAAGATTAGTCCG yielded a PBM binding z-score of 4.42.

Take TAGCCTATGTCATTCAGGGGCCAGTATAGAAAGC: the PBM binding z-score is -0.286.

Sequence AGAATGAGGTTATACGTAGATCCGGGAAGAAAGT returned a PBM binding z-score of 1.15.

Sequence ATCCCTAGGTAAGACTCAGTTCAGTGAAGAACGC came in with a PBM binding z-score of 1.05.

GCGACTGGCGCATCAGCAGGTTACCATAACTTAA: the PBM binding z-score is -0.625.

As for TCTAGTTGGTCAAAGGTCGCACACTCGAAATGCG, the PBM binding z-score came to 3.18.

The sequence AGAATGAGGTTATACGTAGATCAGGAAAGAAAGT returned a PBM binding z-score of 1.51.

In the case of TTACCAAGGTGAAAGGTCCTTGATGCACGCCTTG, the PBM binding z-score came out at 0.75.

The sequence ACTAGTTGGTCAGCAGAGGTCACACACAATTCGG registered a PBM binding z-score of 4.87.

AGAACGAGGGCAATGTGTTGATAGCACGGGTGGC: the PBM binding z-score was 0.824.

As for CGAACTAGGTCAGAACAGGATAGTGAAGGATGAT, the PBM binding z-score came out at 0.322.

For the sequence TCTAGCAGGCCAGAGGGTCAATCAAGAGGTACGG, the PBM binding z-score turned out to be 1.6.

Regarding ATATGTAGGTTAGCTGGGGTCAGTCAGACTAGGC, the PBM binding z-score came out at 4.52.

GTACCAAGGTGAATAGGTCGTTCATGAGTAGGCG gave a PBM binding z-score of 1.06.

As to CTCCCAAGGTGAACAAGGTCGTTGATTACTATTC, the PBM binding z-score came to 6.09.

TCTGCTAGGTCAACGATGGTCAACTAATCTGCTA yielded a PBM binding z-score of 2.27.

On to GCTCGGAGGACAAGGTCAGACCTTTGTCCGTAGA, for which the PBM binding z-score is 1.97.

Sequence AGAATGAGGTTAAGATCAGGGAAACAGAATACAT came in with a PBM binding z-score of 1.19.

In turn, AGAACGGGGGCACGCTGAGTTGATAGCAGAGTAG registered a PBM binding z-score of 4.23.

The sequence CTACCAAGGTGTACAAGGTCGTTGATTACTATTC returned a PBM binding z-score of 2.39.

Regarding CCTGCTAGGTCATGGTCAGCCAATCTACAGTATG, the PBM binding z-score was 1.71.

The sequence CGTTACGGGTCAAGGTTATAGCACGGGTGGTACG yielded a PBM binding z-score of 3.62.

In turn, ATCTCTAGGTAAAACTTCAGTGAATCCCGAGGAT had a PBM binding z-score of -0.0846.

With TCTATTGGTTGATTAGGGCAACCGAAACAGCGGA, the PBM binding z-score came to 0.547.

The sequence AGTCAAAGTTCAGGACCAGGTAACGTAAAGCACG had a PBM binding z-score of 2.41.

TCTCGGAAGACACGAAAGGTCAGAGCTCGACATC yielded a PBM binding z-score of 2.55.
